HCMV inh = qHTS Assay for inhibitors of the human cytomegalovirus (HCMV); HFF cells, HCMV-luciferase reporter, 72 h; stronger effect = lower value; activity change, negative = inhibition, % at 57.5 µM; 410,000 tested, 4.5% active; in the data active = activity change below about -60%; inconclusive = no clear call, values can overlap the other calls; inactive = above about -39%
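Human foreskin fibroblasts infected with luciferase-reporter HCMV at MOI 1 PFU/cell, compounds at two doses. Luciferase measured 72 h post infection; normalized to buffer-only basal and Salinomycin (10uM) controls.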
Giardia FBPA inh = qHTS Assay for Inhibitors of Fructose-1,6-bisphosphate Aldolase from Giardia Lamblia. A8B2U2. purified Giardia FBPA. Potency, µM (highest dose often 59.6 µM), hits mostly inhibitors. 290,000 tested, 0.71% active. AID 2451, 2010; note: nearly all actives have a fitted effect of over 55% in size
Target sequence (A8B2U2 whole entry, looked up): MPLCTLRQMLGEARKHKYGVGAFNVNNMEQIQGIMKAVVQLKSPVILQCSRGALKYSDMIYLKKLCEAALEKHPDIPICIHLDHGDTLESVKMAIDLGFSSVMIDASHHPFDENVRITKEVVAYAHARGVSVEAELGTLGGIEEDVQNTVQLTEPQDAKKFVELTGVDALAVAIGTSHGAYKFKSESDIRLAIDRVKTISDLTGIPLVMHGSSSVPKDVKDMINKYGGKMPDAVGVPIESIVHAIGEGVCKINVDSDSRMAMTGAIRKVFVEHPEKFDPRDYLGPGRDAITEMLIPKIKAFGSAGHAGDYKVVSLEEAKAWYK
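40 nM FBPA preincubated 10 min at RT with compound (up to 57.5 uM final), then substrate plus GAPDH/TPI/NAD/arsenate coupling and diaphorase/resazurin added. Fluorescence read after 20 min at RT, 525/598 nm.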
Sm TGR block = qHTS Assay for the Inhibitors of Schistosoma Mansoni Peroxiredoxins | AID 485364, 2010 | Potency, µM (doses to about 114 µM), most hits filed as inhibitors | 360,000 tested, 3% active | Schistosoma mansoni thioredoxin glutathione reductase (TGR), Q962Y6 | purified TGR, DTNB reduction, TNB absorbance 405 nm; note: nearly all actives have a fitted effect of over 60% in size
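TGR 20 nM + NADPH 100 uM (dispensed conc.), cpd preinc 15 min RT; start with NADPH (500 uM addition) then DTNB (15 mM addition). Kinetic TNB absorbance, 405 nm filter. Four-parameter Hill fit across titration.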
Tb PYK inh = qHTS of Trypanosoma Brucei Inhibitors; pyruvate kinase (Trypanosoma brucei), Q57TT1; TbPYK enzyme, Kinase-Glo Plus ATP luminescence, 45 min; Potency, µM (top dose mostly 76.8 µM), hits mostly inhibitors; 410,000 tested, 0.12% active; AID 624173, 2012; note: nearly all actives have a fitted effect of over 50% in size
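In this concentration-response screen, enzyme-free wells defined baseline while DMSO plates tracked drift. Each reaction combined TbPYK, substrate, compound and 130 uM ADP for 45 min at room temperature. Kinase-Glo Plus luminescence gave the signal.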
RE007 growth inh = qHTS Assay for Inhibitors of the HIV-1 protein Vpr. S. pombe RE007 Vpr strain, BacTiter-Glo ATP luminescence, 24 h. Potency, µM (highest dose often 92.2 µM), actives largely listed as inhibitors. 360,000 tested, 0.21% active; active = well fitted falling curve with a large enough effect; inconclusive = small, poorly fitted or top-dose-only effect; inactive = no such curve, though single readings can be large or run the other way; note: nearly all actives have a fitted effect of over 50% in size
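Fission yeast RE007 carrying one integrated HIV-1 vpr copy, seeded at OD 0.01 in PMG+AL medium with 23 nL pinned compound. Grown 24 h at 30 degrees; viability read by BacTiter-Glo luminescence after 5 min.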
FMDV inh = High Throughput Screening for Foot and Mouth Disease Virus Antivirals; 410,000 tested, 1.2% active; FMDV antiviral cell-based qHTS; Potency, µM (titrated, usually from 57.9 µM), hits mostly inhibitors; calls by dose curve; tested in HEK293T cells; note: read-out not given here; nearly all actives have a fitted effect of over 45% in size
Numbers stand for hits; – = inactive; ? = inconclusive; · = not tested or not shown; [ ] = dose if it differs, or a comment. An excerpt weighted towards active compounds, which were near 7.7% of everything screened. Unless noted, calls come from the whole dose curve; as a rule, active = well fitted curve in the direction sought with a large enough effect; inconclusive = small, poorly fitted or top-dose-only effect, or another doubt; inactive = no such curve, though single readings can be large; an effect the other way counts as inactive or inconclusive.

SMILES	HCMV inh	Giardia FBPA inh	Sm TGR block	Tb PYK inh	RE007 growth inh	FMDV inh
Cc1nnc2c(SC(C)C)nc3ccccc3n12	-82.1	–	–	–	–	–
COc1ccc(C)cc1NC(=O)CC1NCCNC1=O (stereo not given)	–	·	–	–	·	–
CCOC(=O)c1cc2c(=O)n3ccccc3nc2n(Cc2ccco2)c1=NC(=O)c1cccc(C)c1	–	·	–	–	·	–
Cn1nnc2c(N3CCN(c4ccccc4Cl)CC3)ncnc21	–	·	–	–	·	–
O=C(O)[C@@H](O)[C@@H](O)[C@@H](O)[C@@H](O)C(=O)O (tested in a mixture with another compound)	·	–	·	–	·	·
COc1ccc(NC(=S)NCCc2c(C)[nH]c3ccc(OC)cc23)cc1	-69	–	–	–	–	–
Cc1nnc(-c2cccc(Br)c2)c2cn(-c3ccccc3)nc12	–	–	–	–	–	–
CN1CCN(c2nccc3[nH]c(-c4ccccc4Cl)nc23)CC1	–	·	·	·	·	·
CCC(CC)C(=O)Nc1nnc(S(=O)(=O)N(C)c2cc(C)cc(C)c2)s1	–	·	–	–	·	–
CN(C(=O)NC(=O)C1=C(N2CCOCC2)/C(=C/c2ccccc2)CC1)S(C)(=O)=O	–	–	16µM	–	–	·
COc1ccc(C(=O)CCNc2ccc3c(c2)OCCO3)cc1	–	–	14µM	–	?	–
Cc1ccc(NC(=O)C(=O)NCC(c2ccc3c(c2)OCO3)N2CCN(C)CC2)cc1C (stereo not given)	–	·	–	–	·	–
CC(=O)Nc1ccc(NC(=S)NC(=O)/C=C/c2ccc(Cl)cc2)cc1	–	–	–	–	–	–
CCOC(=O)c1c2c(n(C)c1C)C(=O)C(=O)c1ccc(Br)cc1-2	-97.5	·	·	–	–	8.91µM
COc1ccc2[nH]cc(S(=O)(=O)c3ccc(C)c(C)c3)c(=O)c2c1	–	·	–	–	·	–
COc1ccc(Cl)cc1S(=O)(=O)NCc1ccc2c(c1)CCN2C(=O)c1cccc(C)c1	-87	·	–	–	·	–
C[C@]12CC[C@@H]3c4ccc(O)c(O)c4CC[C@H]3[C@@H]1CC[C@@H]2O	-91	13µM	?	10µM	–[18.4 µM]	–
O=C(NC1CCCC1)c1ccc(CS(=O)Cc2ccc(Cl)cc2)o1 (stereo not given)	–	·	?	–	–	–
CC(=O)N1CCN(Cc2nc3cc(NC(=O)c4ccc(Cl)cc4)ccc3n2C)CC1	-80.3	–	–	–	–	?
Cc1ccc(OCC(=O)N(Cc2ccco2)Cc2ccco2)cc1C	–	·	–	–	·	–
COc1cccc(NC(=S)N(CCCN2CCCC2)Cc2cccn2Cc2ccc(Cl)cc2)c1	–	–	–	–	–	–
COc1cc(CNn2nnnc2N)cc(Br)c1OCc1c(Cl)cccc1Cl	-69.6	–	–	–	–	?
Cc1ccc(-c2nc(CS(=O)CC(=O)NCCCN3CCN(Cc4ccccc4)CC3)c(C)o2)cc1 (stereo not given)	-75	–	–	–	–	–
COc1cc(C2C(C#N)=C(N)Oc3cc(C)n(CC4CCCO4)c(=O)c32)cc2c1OCO2 (stereo not given)	–	?	45µM	–	–	–
O=C1NC(=O)N(Cc2ccc(F)cc2)C(=O)/C1=C/c1cccs1	–	–	?	?	–	32µM
SMILES	HCMV inh	Giardia FBPA inh	Sm TGR block	Tb PYK inh	RE007 growth inh	FMDV inh
CCCCn1c(SCC(=O)N2CCCCC2)nc2cc(S(N)(=O)=O)ccc21	–	–	–[11.4 µM]	–	–	–
CCS(=O)(=O)c1ccc(O)c(NC(=O)c2cc(OC)c(OC)c(OC)c2)c1	–	–	–[11.4 µM]	–	–	–
CCC1CC=CC2C1C(=O)N(Cc1ccccc1)C2c1ccoc1 (stereo not given)	·	–	·	·	·	·
C=CCn1c(=O)c2c(nc(Br)n2Cc2ccccc2Cl)n(C)c1=O	-73	–	–	–	–	?
COc1ccc(-c2cc(-c3ccccc3)[n+](C)c(-c3ccccc3)c2)cc1	-101	–	–	–	–	?
O=C(NC(NC(=S)Nc1ccccc1)C(Cl)(Cl)Cl)c1cccc(Cl)c1 (stereo not given)	-78	–	–	–	–	·
